Data published in PubChem BioAssay AID488899 (Broad Institute, 2010).
Out of some 330,000 compounds screened, about 2,800 (0.85%) were called active.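 The calls were made as follows: active = mean inhibition across replicates of 60% or more, whatever share of single replicates reaches that level; inconclusive = some that reach 60%, reason not given; inactive = mean inhibition across replicates below 60%.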 Only a selection was taken, and actives are over-represented in it overall.

assay: inhibitors of MITF-dependent TRPM1 promoter reporter, primary screen, cell-based, SK-MEL-5, single point, luciferase (AID 488899); details: SK-MEL-5 TRPM1 promoter luciferase, 24 h; at 12.5 µM; stronger effect = higher value

Row | Compound | inhibition
1 | CSc1ccccc1NC(=O)c1cnc2sc(C)cn2c1=O | -128% (inactive)
2 | COCC(=O)N(C)[C@H]1C[C@H]2c3cc(Oc4ccccc4C)ccc3CCN2C(=O)[C@H]1[C@H](C)O | -16.5% (inactive)
3 | CCOC(=O)c1c(NC(=O)CN2C(=O)NC3(CCC(C)CC3)C2=O)sc(C)c1CC (centres undefined) | 0.199% (inactive)
4 | CCCOc1cccc(C(=O)Nc2nnn(CCC)n2)c1 | -31.2% (inactive)
5 | CN(C)/C=C(\C#N)C(=O)c1cccnc1Oc1ccc(F)cc1F | -3.39% (inactive)
6 | CC1CN(C(=O)CCC(=O)NCCCN2CCC(Cc3ccccc3)CC2)c2cc(Cl)ccc2O1 (centres undefined) | 81.8% (active)
7 | COc1cc(C#Cc2ccc3cc(CCCO)oc(=O)c3c2)cc(OC)c1 | -11.2% (inactive)
8 | CC(=O)Nc1ccc(NC(=O)C(C)OC(=O)c2ccccc2C(=O)c2ccc(Cl)c([N+](=O)[O-])c2)cc1 (centres undefined) | 75.9% (active)
9 | Cc1cccc(NC(=O)c2nnn(-c3cccc(C(F)(F)F)c3)c2N)c1 | -39.6% (inactive)
10 | COc1ccc(Cc2nnc(N/N=C/c3ccccc3O)[nH]c2=O)cc1OC | 64% (active)
11 | CCN1/C(=C\c2ccc3ccccc3[n+]2CC)Sc2cc(C)ccc21 | 104% (active)
12 | CN(C)CCNC(=O)Nc1cccc(Cl)c1Cl | 5.71% (inactive)
13 | Cc1c(NC(=O)CSc2cccc3cccnc23)c(=O)n(-c2ccccc2)n1C | 35.6% (inactive)
14 | CC(=O)Nc1ccc(S(=O)(=O)NC2Cc3ccccc3C2)cc1 | 4.61% (inactive)
15 | CCN(CC)C(=O)CN(c1cccc([N+](=O)[O-])c1)S(=O)(=O)c1ccccc1 | -4.33% (inactive)
16 | COc1ccc(NC(=O)C(=O)NCC(=O)Nc2cccc(C(F)(F)F)c2)cc1 | 3.29% (inactive)
17 | O=C(CNCc1ccc(Cl)cc1)Nc1cccc(C(=O)O)c1 | 2.1% (inactive)
18 | COc1ccc(S(=O)(=O)N2CCCC2CNC(=O)C(=O)NC2CC2)cc1 (centres undefined) | -5.39% (inactive)
19 | CCCSC(=S)NC1CCS(=O)(=O)C1 (centres undefined) | 17% (inactive)
20 | CN(C)c1ccc(CSc2ccccc2)cc1 | -111% (inactive)
21 | CCOc1ccc(C(=O)NC(=S)Nc2ccc(N3CCOCC3)c(Cl)c2)cc1[N+](=O)[O-] | 6.29% (inactive)
22 | Cc1csc(NC(=O)CSc2nnc(-c3cccnc3)o2)n1 | -14.8% (inactive)
23 | Cc1ccc(C(=O)/C=C/c2c(C)nn(-c3ccccc3)c2Cl)cc1 | -34.6% (inactive)

Row | Compound | inhibition
24 | O=C(NN=Cc1ccccc1O)NN=Cc1ccccc1O | 22.9% (inactive)
25 | CC(=O)c1ccc(S(=O)(=O)N2CCN(c3nc4c(C)c(C)ccc4cc3C#N)CC2)cc1 | 3.2% (inactive)
26 | O=C(COC(=O)CSc1nnc(-c2ccc(Cl)cc2)o1)Nc1cc(Cl)cc(Cl)c1 | -3.64% (inactive)
27 | Cc1ccc(OCC(=O)Nc2ccc3oc(=O)ccc3c2)cc1C | -15.4% (inactive)
28 | NC(=O)C1(N2CCCCC2)CCN(C(=O)c2ccc(C#Cc3ccccc3)o2)CC1 | 10.7% (inactive)
29 | COC(=O)Cn1cc(/C=C/[N+](=O)[O-])c2ccccc21 | 1.38% (inactive)
30 | O=C(Oc1ccc(-c2nc(-c3ccccn3)no2)cc1)c1ccccc1 | 36.6% (inactive)
31 | CCOC(=O)c1c(S(=O)(=O)NCC(=O)Nc2ccc(C)cc2)c(C)n(C)c1C | 7.89% (inactive)
32 | Cn1c(=S)sc2ccc3ccccc3c21 | 0.517% (inactive)
33 | O=C(C[C@H]1C/C=C\C[C@@H](NC(=O)OCC2c3ccccc3-c3ccccc32)C(=O)O[C@@H](c2ccccc2)CNC1=O)N[C@H](CO)Cc1ccccc1 | 86.8% (active)
34 | CCOc1ccc(NC(=O)CSc2ncnc3c2sc2ccccc23)cc1 | 4.52% (inactive)
35 | CN(CCc1ccccn1)C(=O)CCC1CCCN(Cc2ccccc2OC(F)F)C1 (centres undefined) | -12.8% (inactive)
36 | COc1ccc(C2=NN(c3nc4ccccc4s3)C(=O)C2)cc1 | 19.7% (inactive)
37 | Oc1c(CN2CCCC2)cc(COCc2ccccc2)c2cccnc12 | 73.5% (active)
38 | CCN(CC)CCNS(=O)(=O)c1ccc(/C=C/C(=O)O)cc1 | 14.7% (inactive)
39 | CCOc1ccc(NC(=O)CCC(=O)NNC(=O)NC2CCCCC2)cc1 | -2.59% (inactive)
40 | COc1ccc(C(=O)Nc2ccccc2C(=O)N/N=C/c2ccc(O)c(OC)c2)cc1 | 73.3% (active)
41 | Cc1ccc(S(=O)(=O)CC(=O)Nc2nnc(C)s2)cc1 | 7.41% (inactive)
42 | C[C@@H]1C[C@@H]2O[C@H]2/C=C\C=C\C(=O)Cc2c(Cl)c(O)cc(O)c2C(=O)O1 | 71.8% (active)
43 | CC(C)(C)CC(C)(C)NCC(O)COCCOc1ccc(Br)cc1 (centres undefined) | 85.9% (active)
44 | CN(CC(=O)O)C(=O)c1ccccc1 | -4.07% (inactive)
45 | Cc1cccc(NC(=O)c2nc[nH]c2C(=O)NCC(=O)OCc2ccccc2)c1 | -4.1% (inactive)
46 | O=C(CN1C(=O)c2ccccc2S1(=O)=O)NC1CCCCC1 | 4.83% (inactive)

Row | Compound | inhibition
47 | Nc1c(Cl)cc(S(N)(=O)=O)cc1S(N)(=O)=O | -2.87% (inactive)
48 | CCOC(=O)N1CCN(S(=O)(=O)c2cc3c(cc2C)NC(=O)CO3)CC1 | 2.83% (inactive)
49 | N#CC1(Nc2ccc(-c3ccc(Cl)cc3)cc2)CCCC1 | -58.9% (inactive)
50 | O=C1/C(=C\c2ccc([N+](=O)[O-])cc2)CS(=O)(=O)C/C1=C/c1ccc([N+](=O)[O-])cc1 | 106% (active)
51 | CC(=NCc1ccco1)c1c(C(F)(F)F)[nH]n(-c2nc3ccccc3s2)c1=O | -61.7% (inactive)
52 | c1ccc2cc3c(NCCN4CCOCC4)ccnc3cc2c1 | 80.4% (active)
53 | COc1ccc(N2C(=O)C(CC(=O)Nc3ccccc3)N(Cc3ccc(OC)c(OC)c3)C2=O)cc1 (centres undefined) | -7.22% (inactive)
54 | O=C(CN1CCN(S(=O)(=O)c2ccc(Br)cc2)CC1)Nc1ccccc1C(=O)c1ccccc1 | -0.0235% (inactive)
55 | c1ccc(-c2ccc(OCCN3CCOCC3)cc2)cc1 | -61.1% (inactive)
56 | COc1ccc(Cc2n[nH]c(=S)n2NC(=O)Nc2ccc(C)cc2)cc1 | -46.7% (inactive)
57 | CN(C)Cc1c(C(=O)N/N=C/c2ccccc2OCc2ccc(F)cc2)nnn1-c1nonc1N | -15.2% (inactive)
58 | CCC(C)Cn1c(O)cc2nn(-c3nc4ccccc4s3)c(=O)c-2c1C (centres undefined) | 89% (active)
59 | CCCCN1CC(CO)Oc2cccc(F)c2S1(=O)=O (centres undefined) | 0.622% (inactive)
60 | O=C(CSc1ccccc1F)NC1CCS(=O)(=O)C1 (centres undefined) | -4.88% (inactive)
61 | Cc1ccc(NC(=O)/C(=C/c2ccc([N+](=O)[O-])cc2)NC(=O)c2ccccc2)cc1 | 8.59% (inactive)
62 | COc1cc(CCC(=O)N2CCN(c3ccccc3Cl)CC2)cc(OC)c1OC | 7.49% (inactive)
63 | CC(=O)NC(Cc1ccc(F)c(F)c1)C(=O)NC1CCN(C(=O)c2ccc(C)cc2)CC1 (centres undefined) | 7.52% (inactive)
64 | O=C(CCc1ccccc1Cl)Nc1ccc(S(=O)(=O)Nc2nccs2)cc1 | 12.4% (inactive)
65 | CCOc1cc(N2CCOCC2)c(OCC)cc1NC(=O)COc1cccc2cccnc12 | 83.8% (active)
66 | CCCC/C(C)=N/NC(=O)NC1CCCCC1 | 4.57% (inactive)
67 | COc1ccc(OCCNS(=O)(=O)Cc2ccccc2)cc1 | 0.0862% (inactive)
68 | COc1ccc(CN2CCNC(=O)C2CC(=O)NCc2cn[nH]c2-c2ccccc2)c(F)c1 (centres undefined) | -6.25% (inactive)
69 | COCCN1C(=O)C(=O)/C(=C(/O)c2ccc(S(=O)(=O)N3CCOCC3)cc2)C1c1ccc(OC)c(OC)c1 (centres undefined) | 2.98% (inactive)

Row | Compound | inhibition
70 | O=c1[nH]c2cccnc2n(CCNc2ncc(C(F)(F)F)cc2Cl)c1=O | -3.01% (inactive)
71 | COc1ccc(CNCCCn2cnc3c(OCc4ccccc4)ncnc32)cc1 | -4.78% (inactive)
72 | CCOC(=O)CCCNC(=O)CN1C(=O)NC(CCc2ccccc2)C1=O (centres undefined) | 4.69% (inactive)
73 | COc1ccc(OC)c(-c2c(=O)n(OCc3ccccc3Br)c3ccccc3[n+]2[O-])c1 | 15.9% (inactive)
74 | CCN(CC)CCCC(C)n1c2nc(=O)[nH]c(=O)c-2nc2cc(Cl)ccc21 (centres undefined) | 83.3% (active)
75 | CCN1C(=O)N[C@@H](c2ccccc2)[C@H](C(C)=O)[C@H]1C | 2.98% (inactive)
76 | Cc1ccc(SCC(=O)NC(=O)NCc2ccco2)c(C)c1 | 9.21% (inactive)
77 | CC(C)c1ccc(Cc2nnc(NCCCO)[nH]c2=O)cc1 | -0.574% (inactive)
78 | COC(=O)Cc1[nH]n(-c2nc3ccccc3s2)c(=O)c1C(C)=Nc1ccc(OC)cc1 | 95.4% (active)
79 | CSc1ncc(Cl)c(C(=O)Nc2cc(C)ccc2C)n1 | 18.6% (inactive)
80 | O=S(=O)(NCc1ccccc1Cl)c1cnc[nH]1 | 9.3% (inactive)
81 | Cc1ccc(NC(=S)NC(NC(=O)Cc2cccc3ccccc23)C(Cl)(Cl)Cl)cc1 (centres undefined) | 36% (inactive)
82 | O=C1Nc2cc(C(=O)N3CCC(N4CCCCC4)CC3)ccc2S/C1=C\c1ccccc1 | 88.1% (active)
83 | CC1CCCN(C(=O)CN2C(=O)c3ccccc3S2(=O)=O)C1 (centres undefined) | 11.4% (inactive)
84 | NN=C(NN=Cc1ccccc1)c1ccccc1 | -40.6% (inactive)
85 | CC(=O)c1ccc(S(=O)(=O)N2CCN(C(=O)/C=C/c3ccc4ccccc4n3)CC2)cc1 | 72.5% (active)
86 | Cc1ccc(CN(CC(=O)NCC2CCCO2)S(=O)(=O)c2ccc(C)cc2)cc1 (centres undefined) | -1.73% (inactive)
87 | CCN(CC)S(=O)(=O)c1ccc(N2CCCC2)c(NC(=O)c2ccc([N+](=O)[O-])o2)c1 | 88.5% (active)
88 | CC(NC(=O)c1ccccc1)C(=O)Nc1ccccc1 (centres undefined) | -6.34% (inactive)
89 | CC1CCCCC1NC(=O)COC(=O)Cc1ccc(Cl)cc1 (centres undefined) | 6.02% (inactive)
